# Laboratory results reported in the supplement of paper PMC8728848.
# About 410 targets per protein were measured; listed, in parts, are those with the strongest signals and a random draw of the rest.
# What was measured:
# Test in all cases: glycan array binding signal (z-score within array); higher = stronger binding
# Conditions in all cases: glycan notation: IUPAC condensed, linker removed; mutation: R74S
# [1] = biological target: Fuc(a1-2)Gal(b1-3)GlcNAc(b1-3)[Neu5Ac(a2-6)Gal(b1-4)GlcNAc(b1-6)]Gal(b1-4)Glc
# Method in brief: (§1)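 From the Consortium for Functional Glycomics database, 3228 arrays were curated, keeping only those whose protein sequence was available. Binding is given as a within-array Z-score averaged across arrays sharing a protein sequence and across linkers. Negative Z-scores can be read as non-binding.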
# Fuc(a1-2)Gal(b1-4)GlcNAc = biological target: Fuc(a1-2)Gal(b1-4)GlcNAc
# Method in brief: as §1
# [2] = biological target: Fuc(a1-2)Gal(b1-4)GlcNAc(b1-2)Man(a1-3)[Fuc(a1-2)Gal(b1-4)GlcNAc(b1-2)Man(a1-6)]Man(b1-4)GlcNAc(b1-4)[Fuc(a1-6)]GlcNAc
# Method in brief: as §1
# [3] = biological target: Fuc(a1-2)Gal(b1-4)GlcNAc(b1-3)Gal(b1-4)GlcNAc(b1-2)Man(a1-3)[Fuc(a1-2)Gal(b1-4)GlcNAc(b1-3)Gal(b1-4)GlcNAc(b1-2)Man(a1-6)]Man(b1-4)GlcNAc(b1-4)GlcNAc
# Method in brief: as §1
# [4] = biological target: Fuc(a1-2)Gal(b1-4)GlcNAc(b1-6)GalNAc
# Method in brief: as §1
# [5] = biological target: Fuc(a1-2)Gal(b1-4)[Fuc(a1-3)]GlcNAc(b1-3)Gal(b1-4)[Fuc(a1-3)]GlcNAc(b1-3)Gal(b1-4)[Fuc(a1-3)]GlcNAc
# Method in brief: as §1
# [6] = biological target: Fuc(a1-2)Gal6S(b1-4)Glc6S
# Method in brief: as §1
# [7] = biological target: Fuc(a1-2)[Gal(a1-3)]Gal(b1-3)GlcNAc(b1-6)GalNAc
# Method in brief: as §1
# [8] = biological target: Fuc(a1-2)[Gal(a1-3)]Gal(b1-4)GlcNAc
# Method in brief: as §1
# [9] = biological target: Fuc(a1-2)[GalNAc(a1-3)]Gal(b1-3)GlcNAc(b1-2)Man(a1-3)[Fuc(a1-2)[GalNAc(a1-3)]Gal(b1-3)GlcNAc(b1-2)Man(a1-6)]Man(b1-4)GlcNAc(b1-4)GlcNAc
# Method in brief: as §1
# [10] = biological target: Fuc(a1-2)[GalNAc(a1-3)]Gal(b1-4)GlcNAc(b1-3)Gal(b1-4)GlcNAc(b1-3)Gal(b1-4)GlcNAc
# Method in brief: as §1
# [11] = biological target: Fuc(a1-3)[Gal(b1-4)]GlcNAc(b1-6)[Gal(b1-3)GlcNAc(b1-3)]Gal(b1-4)Glc
# Method in brief: as §1
# Gal(a1-3)Gal(b1-4)Glc = biological target: Gal(a1-3)Gal(b1-4)Glc
# Method in brief: as §1
# [12] = biological target: Gal(a1-4)Gal(b1-3)GlcNAc(b1-2)Man(a1-3)[Gal(a1-4)Gal(b1-3)GlcNAc(b1-2)Man(a1-6)]Man(b1-4)GlcNAc(b1-4)GlcNAc
# Method in brief: as §1
# Gal(b1-3)Gal(b1-4)GlcNAc = biological target: Gal(b1-3)Gal(b1-4)GlcNAc
# Method in brief: as §1
# Gal(b1-3)GalNAc = biological target: Gal(b1-3)GalNAc
# Method in brief: as §1
# [13] = biological target: Gal(b1-3)GlcNAc(b1-2)Man(a1-3)[Gal(b1-3)GlcNAc(b1-2)Man(a1-6)]Man(b1-4)GlcNAc(b1-4)[Fuc(a1-6)]GlcNAc
# Method in brief: as §1
# Gal(b1-3)GlcNAc6S = biological target: Gal(b1-3)GlcNAc6S
# Method in brief: as §1
# [14] = biological target: Gal(b1-3)[Fuc(a1-4)]GlcNAc(b1-6)GalNAc
# Method in brief: as §1
# [15] = biological target: Gal(b1-3)[Neu5Ac(a2-6)]GlcNAc(b1-4)Gal(b1-4)Glc
# Method in brief: as §1
# [16] = biological target: Gal(b1-4)GalNAc(a1-3)[Fuc(a1-2)]Gal(b1-4)GlcNAc
# Method in brief: as §1
# [17] = biological target: Gal(b1-4)GlcNAc(b1-3)Gal(b1-4)GlcNAc(b1-2)Man(a1-3)[Gal(b1-4)GlcNAc(b1-3)Gal(b1-4)GlcNAc(b1-2)Man(a1-6)]Man(b1-4)GlcNAc(b1-4)GlcNAc
# Method in brief: as §1
# [18] = biological target: Gal(b1-4)GlcNAc(b1-3)Gal(b1-4)GlcNAc(b1-2)[Gal(b1-4)GlcNAc(b1-3)Gal(b1-4)GlcNAc(b1-6)]Man(a1-6)[Gal(b1-4)GlcNAc(b1-3)Gal(b1-4)GlcNAc(b1-2)Man(a1-3)]Man(b1-4)GlcNAc(b1-4)GlcNAc
# Method in brief: as §1
# [19] = biological target: Gal(b1-4)GlcNAc(b1-3)Gal(b1-4)GlcNAc(b1-3)Gal(b1-4)GlcNAc(b1-2)[Gal(b1-4)GlcNAc(b1-3)Gal(b1-4)GlcNAc(b1-3)Gal(b1-4)GlcNAc(b1-6)]Man(a1-6)[Gal(b1-4)GlcNAc(b1-3)Gal(b1-4)GlcNAc(b1-3)Gal(b1-4)GlcNAc(b1-2)Man(a1-3)]Man(b1-4)GlcNAc(b1-4)[Fuc(a1-6)]GlcNAc
# Method in brief: as §1
# [20] = biological target: Gal(b1-4)GlcNAc(b1-3)Gal(b1-4)GlcNAc(b1-3)Gal(b1-4)GlcNAc(b1-3)Gal(b1-4)GlcNAc(b1-2)Man(a1-3)[Gal(b1-4)GlcNAc(b1-3)Gal(b1-4)GlcNAc(b1-3)Gal(b1-4)GlcNAc(b1-3)Gal(b1-4)GlcNAc(b1-2)Man(a1-6)]Man(b1-4)GlcNAc(b1-4)GlcNAc
# Method in brief: as §1
binder,measurement,setting,value
Gal 7 (Homo sapiens) (protein) MSNVPHKSSLPEGIRPGTVLRIRGLVPPNASRFHVNLLCGEEGGSDAALHFNPRLDTSEVVFNSKEGGSWGREESGPGVPFGRGQPFEVLIIASDDGFKAVVGDAQYHHFRHRLPLARVRLVEVGGDVQLDSVRIF,glycan array binding signal (z-score),[1],0.022
same,glycan array binding signal (z-score),Fuc(a1-2)Gal(b1-4)GlcNAc,-0.214
same,glycan array binding signal (z-score),[2],1.07
same,glycan array binding signal (z-score),[3],13.1
same,glycan array binding signal (z-score),[4],0.439
same,glycan array binding signal (z-score),[5],0.209
same,glycan array binding signal (z-score),[6],0.38
same,glycan array binding signal (z-score),[7],-0.325
same,glycan array binding signal (z-score),[8],-0.56
same,glycan array binding signal (z-score),[9],-0.27
same,glycan array binding signal (z-score),[10],-0.239
same,glycan array binding signal (z-score),[11],0.106
same,glycan array binding signal (z-score),Gal(a1-3)Gal(b1-4)Glc,0.28
same,glycan array binding signal (z-score),[12],-0.347
same,glycan array binding signal (z-score),Gal(b1-3)Gal(b1-4)GlcNAc,-0.425
same,glycan array binding signal (z-score),Gal(b1-3)GalNAc,-0.37
same,glycan array binding signal (z-score),[13],0.404
same,glycan array binding signal (z-score),Gal(b1-3)GlcNAc6S,-0.422
same,glycan array binding signal (z-score),[14],-0.149
same,glycan array binding signal (z-score),[15],-0.354
same,glycan array binding signal (z-score),[16],-0.282
same,glycan array binding signal (z-score),[17],3.67
same,glycan array binding signal (z-score),[18],1.49
same,glycan array binding signal (z-score),[19],3.31
same,glycan array binding signal (z-score),[20],5.53
